Where “and” joins values, the source holds several entries; their conditions need not be identical. Equal entries are not always repeated. Among all 5,500 compounds or so, about 2,000 (36%) were called active. Not shown: some 18% with an inconclusive outcome. Cut-off read from the data, not from the text of the source: active = normalized growth mostly below about 0.91 (no sharp cut-off); inconclusive = no clear call, values can overlap the other calls; inactive = mostly above about 0.92. The list shows a part of the results.
Assay: chemical genetic growth profiling, strain panel (AID 1159580);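 note: tested at 20 µM; growth read once vehicle control cultures reached saturation at 30 °C; 1 = growth at the plate median or of vehicle wells; lower values mean less growth of the strain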
Details: growth OD

Measured: normalized growth

Nc1nc(N)c2nc(-c3ccccc3)c(N)nc2n1
inactive: S. cerevisiae deletion strains, locus YJR075W, strain HOC1, active compounds read low 1.01 | S. cerevisiae deletion strains, locus YKL009W, strain mrt4, active compounds read low 1.02 | S. cerevisiae deletion strains, locus YKL068W, active compounds read low 1 | S. cerevisiae deletion strains, locus YKL085W, strain MDH1 (second series), active compounds read low 1.01 | S. cerevisiae deletion strains, locus YKL085W, strain MDH1, active compounds read low 1.01 | S. cerevisiae deletion strains, locus YKL160W, strain elf1, active compounds read low 1 | S. cerevisiae deletion strains, locus YKL190W, strain CNB1, active compounds read low 1 | S. cerevisiae deletion strains, locus YKR001C, strain vps1, active compounds read low 1.02 | S. cerevisiae deletion strains, locus YKR026C, strain gcn3, active compounds read low 1.01 | S. cerevisiae deletion strains, locus YKR091W, strain srl3, active compounds read low 0.998 | S. cerevisiae deletion strains, locus YLL001W, strain dnm1, active compounds read low 1 | S. cerevisiae deletion strains, locus YLL026W, active compounds read low 0.999 | S. cerevisiae deletion strains, locus YLL041C, strain sdh2, active compounds read low 0.999 | S. cerevisiae deletion strains, locus YLR027C, strain aat2, active compounds read low 1.01 | S. cerevisiae deletion strains, locus YLR039C, strain RIC1, active compounds read low 1.04 | S. cerevisiae deletion strains, locus YLR058C, strain SHM2, active compounds read low 1 | S. cerevisiae deletion strains, locus YLR102C, strain apc9, active compounds read low 1.01 | S. cerevisiae deletion strains, locus YLR113W, strain HOG1, active compounds read low 1 | S. cerevisiae deletion strains, locus YLR221C, strain rsa3, active compounds read low 0.975 | S. cerevisiae deletion strains, locus YLR258W, strain gsy2, active compounds read low 0.999 | S. cerevisiae deletion strains, locus YLR262C, strain YPT6 (second series), active compounds read low 1.02 | S. cerevisiae deletion strains, locus YLR262C, strain YPT6, active compounds read low 1 | S. cerevisiae deletion strains, locus YLR268W, strain sec22, active compounds read low 1.05 | S. cerevisiae deletion strains, locus YLR320W, strain mms22, active compounds read low 0.99 | S. cerevisiae deletion strains, locus YLR330W, strain CHS5, active compounds read low 1.01 | S. cerevisiae deletion strains, locus YLR342W, strain FKS1 (second series), active compounds read low 1.02 | S. cerevisiae deletion strains, locus YLR342W, strain FKS1, active compounds read low 0.996 | S. cerevisiae deletion strains, locus YLR357W, strain rsc2, active compounds read low 1.01 | S. cerevisiae deletion strains, locus YLR370C, strain arc18, active compounds read low 0.995 | S. cerevisiae deletion strains, locus YLR371W, strain rom2, active compounds read low 1.01 | S. cerevisiae deletion strains, locus YLR384C, strain iki3, active compounds read low 1.01 | S. cerevisiae deletion strains, locus YLR418C, strain cdc73, active compounds read low 0.972 | S. cerevisiae deletion strains, locus YML016C, strain PPZ1, active compounds read low 0.999 | S. cerevisiae deletion strains, locus YML032C, strain rad52, active compounds read low 1.02 | S. cerevisiae deletion strains, locus YML120C, strain ndi1, active compounds read low 1.02 | S. cerevisiae deletion strains, locus YML124C, strain tub3, active compounds read low 1.01 | S. cerevisiae deletion strains, locus YMR058W, strain fet3, active compounds read low 1.01 | S. cerevisiae deletion strains, locus YMR078C, strain ctf18, active compounds read low 1 | S. cerevisiae deletion strains, locus YMR125W, strain sto1, active compounds read low 1 | S. cerevisiae deletion strains, locus YMR129W, active compounds read low 0.998 | S. cerevisiae deletion strains, locus YMR205C, strain PFK2, active compounds read low 1.01 | S. cerevisiae deletion strains, locus YMR223W, strain ubp8, active compounds read low 0.994 | S. cerevisiae deletion strains, locus YMR231W, strain pep5, active compounds read low 0.997 | S. cerevisiae deletion strains, locus YMR263W, strain SAP30, active compounds read low 1 and 0.995 | S. cerevisiae deletion strains, locus YMR307W, strain GAS1, active compounds read low 1.04 and 1.01 | S. cerevisiae deletion strains, locus YNL067W, strain RPL9B, active compounds read low 0.995 | S. cerevisiae deletion strains, locus YNL071W, strain lat1, active compounds read low 0.996 | S. cerevisiae deletion strains, locus YNL153C, strain GIM3, active compounds read low 1 | S. cerevisiae deletion strains, locus YNL175C, strain NOP13, active compounds read low 0.987 | S. cerevisiae deletion strains, locus YNL183C, strain NPR1, active compounds read low 0.933 | S. cerevisiae deletion strains, locus YNL197C, strain WHI3, active compounds read low 0.967 | S. cerevisiae deletion strains, locus YNL209W, strain ssb2, active compounds read low 1 | S. cerevisiae deletion strains, locus YNL224C, strain SQS1, active compounds read low 0.995 | S. cerevisiae deletion strains, locus YNL233W, strain BNI4, active compounds read low 1 | S. cerevisiae deletion strains, locus YNL248C, strain rpa49, active compounds read low 0.969 | S. cerevisiae deletion strains, locus YNL250W, strain rad50, active compounds read low 1 | S. cerevisiae deletion strains, locus YNL271C, strain bni1, active compounds read low 1.01 | S. cerevisiae deletion strains, locus YNL298W, strain CLA4, active compounds read low 1.03 | S. cerevisiae deletion strains, locus YNL307C, strain MCK1, active compounds read low 1.01 | S. cerevisiae deletion strains, locus YNL322C, strain KRE1 (second series), active compounds read low 1.01 | S. cerevisiae deletion strains, locus YNL322C, strain KRE1, active compounds read low 1 | S. cerevisiae deletion strains, locus YNR049C, strain mso1, active compounds read low 0.993 | S. cerevisiae deletion strains, locus YNR052C, strain pop2, active compounds read low 1.01 | S. cerevisiae deletion strains, locus YOL006C, strain TOP1, active compounds read low 1.02 | S. cerevisiae deletion strains, locus YOL012C, strain htz1 0.947 | S. cerevisiae deletion strains, locus YOL147C, strain pex11, active compounds read low 1.01 | S. cerevisiae deletion strains, locus YOR001W, strain rrp6, active compounds read low 1.01 | S. cerevisiae deletion strains, locus YOR061W, strain CKA2, active compounds read low 0.999 | S. cerevisiae deletion strains, locus YOR069W, strain VPS5, active compounds read low 1 | S. cerevisiae deletion strains, locus YOR070C, strain gyp1, active compounds read low 0.991 | S. cerevisiae deletion strains, locus YOR080W, strain dia2, active compounds read low 1.01 | S. cerevisiae deletion strains, locus YOR083W, strain WHI5 (second series), active compounds read low 0.969 | S. cerevisiae deletion strains, locus YOR083W, strain WHI5, active compounds read low 0.989 | S. cerevisiae deletion strains, locus YOR106W, strain vam3, active compounds read low 1.02 | S. cerevisiae deletion strains, locus YOR136W, strain idh2, active compounds read low 0.993 | S. cerevisiae deletion strains, locus YOR144C, strain elg1, active compounds read low 1.01 | S. cerevisiae deletion strains, locus YOR184W, strain ser1, active compounds read low 0.98 | S. cerevisiae deletion strains, locus YOR231W, strain MKK1, active compounds read low 1.01 | S. cerevisiae deletion strains, locus YOR265W, strain rbl2, active compounds read low 0.996 | S. cerevisiae deletion strains, locus YOR270C, strain vph1, active compounds read low 1.01 | S. cerevisiae deletion strains, locus YOR290C, strain snf2, active compounds read low 0.991 | S. cerevisiae deletion strains, locus YOR316C, strain cot1, active compounds read low 1.01 | S. cerevisiae deletion strains, locus YPL051W, strain arl3, active compounds read low 0.993 | S. cerevisiae deletion strains, locus YPL055C, strain LGE1, active compounds read low 1.02 | S. cerevisiae deletion strains, locus YPL078C, strain atp4, active compounds read low 1.01 | S. cerevisiae deletion strains, locus YPL106C, strain sse1, active compounds read low 0.995 | S. cerevisiae deletion strains, locus YPL240C, strain hsp82, active compounds read low 1 | S. cerevisiae deletion strains, locus YPL241C, strain CIN2, active compounds read low 1 and 0.998 | S. cerevisiae deletion strains, locus YPL256C, strain CLN2, active compounds read low 0.99 | S. cerevisiae deletion strains, locus YPR119W, strain clb2, active compounds read low 1 | S. cerevisiae deletion strains, locus YPR141C, strain kar3, active compounds read low 1.01 | S. cerevisiae deletion strains, locus YPR163C, strain tif3, active compounds read low 1.02 | S. cerevisiae deletion strains, locus YPR167C, strain met16, active compounds read low 1.01 | S. cerevisiae deletion strains, strain wtn01, active compounds read low 1.01 | S. cerevisiae strains, strain wild type, active compounds read low 0.997

Source: PubChem BioAssay AID1159580 (chemical genetic matrix, 2015)
